8 molecules from PubChem BioAssay (NCI) can be followed below.

Compounds without any hit were thinned out: in the full panel of roughly 83,000, 20% have a hit.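 Percent growth is the endpoint: 0 to 100 indicates growth inhibition (40 means 60% inhibition), 0 means no net growth, and negative values indicate cell death.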 Unmarked numbers belong to inactive results. Active and inactive are the calls of the source. How the source made its calls: active means growth percent below 10; inactive means the rest.

Test in all cases: NCI-60 one-dose screen, 48 h (100 = growth as untreated, 0 = no growth, -100 = all killed)
What all share (conditions): 10 µM unless noted

Experiment [1] deals with DU-145 prostate.
Experiment [2] concerns K-562 leukemia.
Experiment [3] relates to MALME-3M melanoma.
In experiment [4] the test system is MDA-MB-231 breast.
The subject of experiment [5] is RXF 393 renal.
Experiment [6] concerns SF-268 CNS.
In experiment [7] the test system is SF-295 CNS.
Experiment [8] deals with SF-539 CNS.
The subject of experiment [9] is UACC-257 melanoma.
For experiment [10], the system named is M14 melanoma.
In experiment [11] the test system is HCT-15 colon.
The subject of experiment [12] is HT29 colon.
Experiment [13] deals with SNB-75 CNS.
Experiment [14] concerns SNB-19 CNS.
In experiment [15] the test system is U251 CNS.
Experiment [16] has as its system PC-3 prostate.
In experiment [17] the test system is SK-MEL-5 melanoma.
Experiment [18] has as its system UACC-62 melanoma.
Experiment [19] concerns LOX IMVI melanoma.
The subject of experiment [20] is SK-MEL-28 melanoma.

Regarding `CCOCCNc1ccc(S(=O)(=O)c2ccc(N)cc2)cc1N`, the growth was 119% in experiment [1]; 107% in experiment [2]; 109% in experiment [3]; 118% in experiment [4]; 130% in experiment [5]; 97.1% in experiment [6]. Further, the growth in [7] was 96.2%; in experiment [8], 109%; in experiment [9], 92.8%; in [10] it was 112%; in experiment [11], 109%; in experiment [12], 114%. The growth in [13] is 96.7%; in experiment [14], 114%; in experiment [15], 98.2%; in experiment [16], 111%; in [17] it was 102%; in [18], 95.1%. Moreover, the growth in experiment [19] is 91.1%; in experiment [20], 112%.

For `CCCCCCCCCCCC1=NC(C)(C)CN1CC(C)O` (stereo not given), the growth in experiment [1] was 80.1%; in experiment [2] it was -44.6% (active); in [3], 79%; in experiment [4] it was 44%; in [5] it was 28.9%; in experiment [6] it was 60.1%. For the same molecule, the growth in experiment [7] is 93.3%; in [8] it was 63.8%; in experiment [9] it was 59.5%; in experiment [10], -2.07% (active); in [11], 6.24% (active); in experiment [12], -48.3% (active). For the same molecule, the growth in experiment [13] is 61.8%; in experiment [14] it was 96.8%; in experiment [15], 33.9%; in [16] it was 51.4%; in [17], 34%; in experiment [18] it was -49.4% (active). Moreover, the values for the growth in [19] and in experiment [20] were 6.88% (active) and 59.8%, respectively.

For the molecule `CC(C)c1ccc2c(c1)CCC1C2CCCC1(C)NCc1ccccc1` (stereo not given), the growth was 75% in experiment [1]; 11.1% in experiment [2]; -32.3% (active) in experiment [3]; 39.8% in experiment [4]; 51.7% in experiment [5]; 79.2% in experiment [6]. Besides, the growth in experiment [7] is 96.7%; in [8], 90%; in experiment [9], -31.2% (active); in [10], -84.9% (active); in experiment [11] it was 6.42% (active); in [12] it was 16.2%. Also, the growth in [13] was 85.3%; in experiment [14], 104%; in experiment [15] it was 48%; in experiment [16], 85.4%; in experiment [17] it was 27.5%; in experiment [18], -27.4% (active). The growth in [19] was 52.1%; in experiment [20], -32% (active).

Consider `O=c1nc(-c2ccccc2)c2cc(-c3ccc(N4CCOCC4)cc3)ccc2[nH]1`, for which the growth in [1] is 79.7%; in experiment [2], 71.8%; in [3], 98.4%; in [4], 78.4%; in experiment [5], 73.4%; in [6], 94.3%. The growth in experiment [7] was 88.6%; in [8], 94.9%; in experiment [9], 71.6%; in experiment [10], 92.3%; in experiment [11], 74%; in [12] it was 84.5%. For the same molecule, the growth in experiment [13] is 106%; in experiment [14], 87.4%; in [15] it was 69.9%; in experiment [16], 70.9%; in experiment [17] it was 83.6%; in experiment [18] it was 74.3%. Also, the results for the growth in experiment [19] and in [20] were 74.5% and 91.8%, respectively.

`Nc1ncnc2c1N=C(c1ccc3c(c1)OCO3)CC(c1ccc(Cl)cc1)N2` (stereo not given): the growth was 92% in [1]; 83.8% in experiment [2]; 77.2% in experiment [3]; 72.3% in [4]; 55.1% in experiment [5]; 77.3% in experiment [6]. The growth in experiment [7] is 93.4%; in experiment [8], 80.2%; in [9], 96.2%; in [10], 96%; in experiment [11], 63.6%; in experiment [12], 69.8%. For the same molecule, the growth is 48.5% in [13]; 67.8% in [14]; 74% in [15]; 62.6% in experiment [16]; 78% in experiment [17]; 60.3% in [18]. For the same molecule, the growth in [19] was 76.2%; in experiment [20], 88.5%.

As to `C=C1C(=O)O[C@H]2[C@H]1CC/C(COC(=O)N[C@@H](Cc1c[nH]c3ccccc13)C(=O)OC)=C\CC[C@@]1(C)O[C@@H]21`, the growth was 20.5% in experiment [1]; -1.67% (active) in experiment [2]; -38.4% (active) in experiment [3]; 25.2% in experiment [4]; -55.4% (active) in experiment [5]; 46.7% in experiment [6]. Besides, the growth in experiment [7] was 72.3%; in experiment [8] it was 25.3%; in experiment [9], 11.5%; in experiment [10], -45.3% (active); in [11], -12.1% (active); in [12] it was -29.5% (active). Moreover, the growth in [13] is 68.7%; in experiment [14], 66.8%; in [15], 25.3%; in [16], 33.3%; in experiment [17], 21.8%; in experiment [18], 27.8%. Also, the growth in experiment [19] was -38.5% (active); in experiment [20], 6.71% (active).

`CC(C)(c1ccccc1)c1cc(O)c(C(C)(C)c2ccccc2)cc1O`: the growth was 63.3% in experiment [1]; 13% in [2]; 48.5% in experiment [3]; -1.39% (active) in experiment [4]; 63.4% in experiment [5]; 38.7% in experiment [6]. For the same molecule, the growth in experiment [7] is 25%; in experiment [8], 50.4%; in experiment [9], 11.3%; in experiment [10], 11.9%; in [11] it was 21.3%; in experiment [12], 15.8%. Further, the growth is 43.5% in experiment [13]; 37.8% in [14]; 36.5% in experiment [15]; 16.9% in experiment [16]; 11.3% in [17]; 20.6% in experiment [18]. The results for the growth in experiment [19] and in experiment [20] were 32.7% and 53.2%, respectively.

Consider `CC(NC(=O)c1ccccc1)C(=O)Nc1ccccc1` (stereo not given), for which the growth in [1] is 118%; in experiment [2], 91.4%; in [3], 145%; in [4] it was 115%; in experiment [5], 118%; in experiment [6] it was 108%. The growth is 125% in experiment [7]; 97.2% in experiment [8]; 103% in experiment [9]; 103% in experiment [10]; 115% in [11]; 103% in experiment [12]. In addition, the growth was 88.3% in [13]; 107% in experiment [14]; 101% in [15]; 92.8% in experiment [16]; 104% in [17]; 104% in experiment [18]. Also, the values for the growth in experiment [19] and in experiment [20] were 99.6% and 115%, respectively.
